Sampled rows, rich in hits. Any-hit rate of the full collection: about 17%.
TDP1 inh: qHTS Assay for Inhibitors of Tyrosyl-DNA Phosphodiesterase (TDP1); recombinant TDP1, AlphaScreen DNA substrate cleavage; Potency, µM (series often up to 130 µM), for the others: at the top dose activity change, negative = inhibition, usual class: inhibitors; 350,000 compounds, 0.28% hits; AID 485290, 2010; further: on the % scale 0 is the no-effect control and ±100 the full control effect; nearly all actives have a fitted effect of over 40% in size
Target sequence (Q9NUW8 whole entry, looked up): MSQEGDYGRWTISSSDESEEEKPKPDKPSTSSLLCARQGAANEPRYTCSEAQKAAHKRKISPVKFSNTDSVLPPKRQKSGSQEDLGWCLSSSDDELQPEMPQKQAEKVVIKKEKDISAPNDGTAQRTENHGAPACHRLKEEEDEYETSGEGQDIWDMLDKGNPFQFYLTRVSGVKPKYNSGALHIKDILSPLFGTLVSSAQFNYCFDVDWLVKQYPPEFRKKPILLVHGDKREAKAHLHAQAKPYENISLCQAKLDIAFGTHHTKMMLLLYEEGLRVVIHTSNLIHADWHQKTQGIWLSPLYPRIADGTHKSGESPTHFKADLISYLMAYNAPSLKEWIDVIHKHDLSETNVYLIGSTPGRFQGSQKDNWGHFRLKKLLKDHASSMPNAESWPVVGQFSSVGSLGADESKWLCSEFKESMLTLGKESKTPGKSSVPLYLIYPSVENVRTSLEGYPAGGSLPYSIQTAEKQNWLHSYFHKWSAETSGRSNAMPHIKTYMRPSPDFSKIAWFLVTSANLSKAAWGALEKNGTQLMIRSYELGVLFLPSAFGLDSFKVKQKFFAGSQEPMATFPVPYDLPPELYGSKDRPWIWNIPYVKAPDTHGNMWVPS
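E. coli-derived human Tdp1, 1 nM final. Cpd preinc 15 min RT; substrate 15 nM final, 5 min RT; AS bead mix 10 ug/ml final, 10 min RT. Signal loss = tyrosine-FITC cleavage. No-enzyme wells = max signal.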
DT40 TDP1 CPT: qHTS for Inhibitors of human tyrosyl-DNA phosphodiesterase 1 (TDP1): qHTS in cells in presence of CPT; 420,000 compounds, 12% hits; Potency, µM (titrated, usually from 46.2 µM), without a hit: top-dose activity change, negative = growth inhibition, actives largely listed as inhibitors; chicken DT40 Tdp1-/-;hTDP1 cells + 20 nM CPT, ATP luminescence, 48 h; further: on the % scale 0 is the no-effect control and ±100 the full control effect; nearly all actives have a fitted effect of over 55% in size
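Chicken DT40 Tdp1-/- cells stably complemented with human TDP1 were seeded at 400 cells/well in medium containing 20 nM camptothecin, exposed to pin-transferred compounds, and grown at 37 °C for at least 48 hr. Viability was read as ATP luminescence.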
ClpP mod: qHTS Assay for Activators of ClpP | Potency, µM (series often up to 57.5 µM), for the others: top-dose activity change, negative = active | purified B. subtilis ClpP, FRET peptide cleavage, 20 min | 340,000 compounds, 1.9% hits; active means well fitted falling curve with a large enough effect; inconclusive means small, poorly fitted or top-dose-only effect; inactive means no such curve, though single readings can be large or run the other way; further: the source files actives as falling curves though it sought activators and does not explain the sign; nearly all actives have a fitted effect of over 65% in size
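ClpP 10 microg/mL final, pH 8 Tris/KCl buffer with BSA, glycerol, Tween-20; compound pinned in; FRET-FV substrate; RT 20 min; Ex320/Em430; ΔFRET vs ADEP 5.8 microM, DMSO, no enzyme.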
TDP1 cell noCPT: qHTS for Inhibitors of human tyrosyl-DNA phosphodiesterase 1 (TDP1): qHTS in cells in absence of CPT. Potency, µM (series often up to 46.2 µM), inactives show top-dose activity change, negative = growth inhibition, hits mostly inhibitors. AID 686978, 2013. 420,000 compounds, 15% hits. DT40 Tdp1-/- hTDP1 cells, no CPT, ATP luminescence, 48 h; further: on the % scale 0 is the no-effect control and ±100 the full control effect; nearly all actives have a fitted effect of over 55% in size
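Camptothecin absent (DMSO only). Human TDP1-complemented DT40 knockout cells, 400 cells/well, 37 °C for minimum 48 hr; ATP measured via CellTiter-Glo, 30 min dark incubation, luminescence.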
* marks the source's active call; other numbers are inactive results; [ ] = another dose, or the depositor's remark. Unless noted, the call rests on the fitted dose curve; in most records, active means well fitted curve in the direction sought with a large enough effect; inconclusive means small, poorly fitted or top-dose-only effect, or another doubt; inactive means no such curve, though single readings can be large; an effect the other way counts as inactive or inconclusive. Potency means the concentration at half of the fitted maximal effect.

How did Clc1ccc2c(NCc3cccs3)ncnc2c1 do in these assays?
DT40 TDP1 CPT: 13µM*; ClpP mod: -2%; TDP1 cell noCPT: 21µM*

Results for CCC(CC)Nc1ccc(C(CC(N)=O)NC(=O)Cc2cccc3ccccc23)cc1[N+](=O)[O-] (stereo not drawn) ?
DT40 TDP1 CPT: -2%; ClpP mod: 0%; TDP1 cell noCPT: -3%

What do the screens show for `O=C(Nc1ccc(N2CCCC2)c(Cl)c1)c1ccco1`?
TDP1 inh: 8%; DT40 TDP1 CPT: inconclusive; ClpP mod: 0%; TDP1 cell noCPT: inconclusive

How did CCNc1nc(NCC)n2c(SCC(=O)Nc3ccccc3[N+](=O)[O-])nnc2n1 do in these assays?
TDP1 inh: 6%; DT40 TDP1 CPT: -2%; ClpP mod: 0%; TDP1 cell noCPT: 7%

What do the screens show for `Cc1cc(C)cc(NC(=O)N2CCC(N3CCCCC3)CC2)c1`?
TDP1 inh: -3%; DT40 TDP1 CPT: -6%; ClpP mod: 0%; TDP1 cell noCPT: -10%

What do the screens show for `NS(=O)(=O)c1ccc(CCNC(=O)/C=C/c2ccc([N+](=O)[O-])cc2)cc1`?
TDP1 inh: 3%; DT40 TDP1 CPT: inconclusive; TDP1 cell noCPT: 15µM*

How did Cc1ccc2c(C)c(C(=O)N(Cc3ccc(N(C)C)cc3)Cc3ccco3)oc2c1C do in these assays?
TDP1 inh: 11%; DT40 TDP1 CPT: inconclusive; ClpP mod: -18%; TDP1 cell noCPT: 13µM*

Results for CCN1CCN(C(=O)c2cc(NC(=O)COC)cc3nc(-c4ccncc4)n(C)c23)CC1 ?
DT40 TDP1 CPT: -2%; TDP1 cell noCPT: 17%

What do the screens show for `CS(=O)(=O)N1CCN(c2ccccc2NC(=O)c2ccc(-c3ccc(Cl)cc3Cl)o2)CC1`?
TDP1 inh: 5%; DT40 TDP1 CPT: inconclusive; ClpP mod: inconclusive; TDP1 cell noCPT: inconclusive

How did CCC(C)NC(=O)c1ccc(CS(=O)(=O)Cc2ccc(Cl)cc2)o1 (stereo not drawn) do in these assays?
TDP1 inh: 0%; DT40 TDP1 CPT: -36%; ClpP mod: 0%; TDP1 cell noCPT: -2%

What do the screens show for `Cc1ccc(NC(=S)Nc2cccc3cnccc23)cc1C`?
TDP1 inh: 0%; DT40 TDP1 CPT: inconclusive; TDP1 cell noCPT: inconclusive

How did COc1ccc(CNC(=O)C(=O)NCCC2CCCCN2S(=O)(=O)c2ccc(C)cc2)cc1 (stereo not drawn) do in these assays?
TDP1 inh: -1%; DT40 TDP1 CPT: 16µM*; ClpP mod: 2%; TDP1 cell noCPT: 26µM*

Results for CC(=O)N1CCc2c(sc3nc(SCC(N)=O)n(-c4ccc(F)c(Cl)c4)c(=O)c23)C1 ?
TDP1 inh: 6%; DT40 TDP1 CPT: 5%; ClpP mod: -24%; TDP1 cell noCPT: 15%

How did CCOC(=O)c1cnc(-c2ccccc2O)nc1Cl do in these assays?
TDP1 inh: -3%; DT40 TDP1 CPT: 9%; TDP1 cell noCPT: -16%

How did CC(CNC(=O)C1CCN(S(=O)(=O)c2ccc3c(ccn3C)c2)CC1)c1ccccc1 (stereo not drawn) do in these assays?
TDP1 inh: -2%; DT40 TDP1 CPT: -23%; ClpP mod: -1%; TDP1 cell noCPT: -4%

What do the screens show for `COc1cccc([C@H]2Nc3ccc(S(=O)(=O)Nc4cc(C)ccc4C)cc3[C@H]3C=CC[C@H]32)c1`?
DT40 TDP1 CPT: 3.7µM*; ClpP mod: 1%; TDP1 cell noCPT: 5.2µM*

How did O=C(CN1C(=O)COc2ccc(S(=O)(=O)N3CCCCCC3)cc21)N1CCN(c2ccccc2)CC1 do in these assays?
TDP1 inh: 4%; ClpP mod: -4%

How did CC(C)CNC(=O)c1c2c(nc3ccccc13)-c1ccccc1CC2 do in these assays?
TDP1 inh: -3%; DT40 TDP1 CPT: -24%; ClpP mod: 28µM*; TDP1 cell noCPT: inconclusive

How did C[C@@]12C(=O)N(c3cccc(F)c3)C(=O)N1[C@H](c1ccc(F)cc1)[C@@H]1C(=O)N(C3CCCCC3)C(=O)[C@@H]12 do in these assays?
DT40 TDP1 CPT: 21µM*; ClpP mod: -1%; TDP1 cell noCPT: inconclusive

Results for CNc1nc(C)c([N+](=O)[O-])c(Nc2ccc(OC)cc2)n1 ?
DT40 TDP1 CPT: inconclusive; ClpP mod: 1%; TDP1 cell noCPT: 23µM*

How did COc1cccc(C2=Nn3c(nnc3-c3ccc(OC)c(OC)c3)SC2)c1 do in these assays?
TDP1 inh: 1%

Results for O=C(CNC(=O)c1ccccc1)OCC(=O)c1cccc2ccccc12 ?
TDP1 inh: 4%; DT40 TDP1 CPT: inconclusive; ClpP mod: -1%; TDP1 cell noCPT: inconclusive

How did O=C(Nc1ccccc1N1CCN(C(=O)c2ccccc2)CC1)c1cc(Br)ccc1Cl do in these assays?
TDP1 inh: 4%; DT40 TDP1 CPT: 18µM*; ClpP mod: -12%; TDP1 cell noCPT: 23µM*

What do the screens show for `O=S1(=O)C=C(Sc2nnc(-c3ccccc3)o2)c2ccccc21`?
TDP1 inh: 8%; DT40 TDP1 CPT: 0.52µM*; ClpP mod: -1%; TDP1 cell noCPT: 0.58µM*

How did CN(C)C(=O)c1ccc(NC(=O)c2cccc(S(=O)(=O)N3CCN(Cc4ccccc4)CC3)c2)cc1 do in these assays?
DT40 TDP1 CPT: 15µM*; ClpP mod: 0%; TDP1 cell noCPT: 18µM*

Results for Cc1cc(=O)oc2cc(OC(C)C(=O)N3CCOCC3)c(Cl)cc12 (stereo not drawn) ?
DT40 TDP1 CPT: 6%; ClpP mod: 4%; TDP1 cell noCPT: -5%

How did Cc1ccc(S(=O)(=O)c2nc(-c3cccc(Cl)c3)oc2NCc2ccccc2)cc1 do in these assays?
DT40 TDP1 CPT: -29%; ClpP mod: inconclusive; TDP1 cell noCPT: inconclusive

What do the screens show for `c1ccc(-c2nc(-n3ccnc3)nc(-n3ccnc3)n2)cc1`?
TDP1 inh: 0%; DT40 TDP1 CPT: 21µM*; ClpP mod: 0%; TDP1 cell noCPT: 10µM*

Results for O=C(N/N=C/c1ccc(O)c(O)c1)c1ccc(CSc2cccc3cccnc23)cc1 ?
TDP1 inh: 7%; DT40 TDP1 CPT: inconclusive; ClpP mod: -19%; TDP1 cell noCPT: 8.2µM*

How did COc1ccccc1Nc1ccc(N)cc1 do in these assays?
TDP1 inh: 12%; DT40 TDP1 CPT: -4%; TDP1 cell noCPT: -24%

How did Cc1nn(C)c(C)c1CN(C)S(=O)(=O)c1ccc2ccccc2c1 do in these assays?
TDP1 inh: -12%[56.1 µM]; DT40 TDP1 CPT: 2.2µM*; ClpP mod: -4%; TDP1 cell noCPT: 1.3µM*
